# UBC9 SUMO inh: SUMOylation inhibition; P63279; HTRF SUMOylation assay, SAE1/SAE2 + UBC9, in vitro; inhibition, % at 35 µM; actives 0.36% (n = 290,000); AID 2006; in the data active means inhibition above about 50%, passing the limit was not always enough; inconclusive means no clear call, values can overlap the other calls
# Target sequence (P63279 whole entry, looked up): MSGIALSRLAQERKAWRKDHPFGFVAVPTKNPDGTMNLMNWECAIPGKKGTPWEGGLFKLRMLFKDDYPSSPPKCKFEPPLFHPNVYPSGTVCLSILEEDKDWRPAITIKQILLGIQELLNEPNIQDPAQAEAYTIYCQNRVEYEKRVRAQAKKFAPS
# NSD2 inh: inhibitors of human histone methyltransferase NSD2. NSD2 peptide methylation, AlphaScreen, 120 min. inhibition, % at 12.5 µM. actives 0.54% (n = 310,000). O96028; in the data active means inhibition above about 50%
# Casp6 inh: caspase-6 (human) enzyme inhibition; P55212; actives 0.53% (n = 350,000); purified caspase-6, Z-VEID-R110 cleavage fluorescence; inhibition, % at 12.5 µM;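 active means mean inhibition across replicates at least about 35%, with every replicate also reaching that limit, limit read from the data; inconclusive means only one of the two criteria met; inactive means neither criterion met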;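 further: 0% = median of neutral control wells and 100% = no fluorescence left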
# SIRT5 inh: blocks human SIRT5 desuccinylation of peptide | Purified SirT5, succinyl-peptide AMC, trypsin-coupled fluorescence | inhibition, % at 15 µM | actives 1.1% (n = 330,000); in the data active means inhibition above about 15%; inconclusive means no clear call, values can overlap the other calls
# Target sequence (Q9NXA8 whole entry, looked up): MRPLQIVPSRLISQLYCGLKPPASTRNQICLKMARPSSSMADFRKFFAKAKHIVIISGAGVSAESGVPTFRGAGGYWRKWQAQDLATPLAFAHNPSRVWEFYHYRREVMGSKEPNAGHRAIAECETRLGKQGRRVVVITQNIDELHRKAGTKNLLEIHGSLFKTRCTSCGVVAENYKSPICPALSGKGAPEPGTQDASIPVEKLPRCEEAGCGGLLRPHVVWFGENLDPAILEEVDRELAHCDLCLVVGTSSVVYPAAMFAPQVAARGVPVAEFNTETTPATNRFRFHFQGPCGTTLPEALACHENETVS
# * = called active by the depositor; ? = inconclusive; . = no result shown; ! = a repeat was not active. This is a sample that favours compounds with a hit; in the whole collection about 1.6% have one here.
SMILES,UBC9 SUMO inh,NSD2 inh,Casp6 inh,SIRT5 inh
Nc1scc2c(C(=O)N/N=C/c3ccc(Cl)cc3)nn(-c3ccccc3)c(=O)c12,27,73*,.,.
CCn1cc(C(=O)OC)c(=O)c2cc(S(=O)(=O)N(C)C3CCCCC3)ccc21,-5,1,4,27*
Cn1cnc(CCNC(=O)C[C@H]2CC[C@@H]3[C@H](COC[C@H](O)CN3C(=O)C3CCCC3)O2)c1,.,.,0,35*!
Cc1ccc(C(C(=O)NC(C)(C)C)N(Cc2ccco2)C(=O)CCC(=O)Nc2ccccn2)cc1 (stereo unspecified),3,6,1,-1
NC(=O)C1CCN(C2=C(NS(=O)(=O)c3ccccc3)C(=O)c3ccccc3C2=O)CC1,76,17,9,-15
O=C(CSc1n[nH]c(-c2ccncc2)n1)Nc1ccc(Cl)cc1,-8,-2,3,1
COc1ccc2cc3cc(C(=O)NCCCN4CCc5ccccc5C4)sc3nc2c1,-3,-1,-1,19*
O=C(Cn1c2ccccc2c(=O)c2cc([N+](=O)[O-])ccc21)Nc1ccccc1Cl,51*,2,-3,-5
COc1ccc(-n2nc(C(=O)O)cc2-c2ccccc2)cc1,8,0,-1,18*
O=C(C[C@H]1CC[C@H]2[C@@H](COC[C@@H](O)CN2S(=O)(=O)c2ccccc2)O1)Nc1ccc(-c2ccccc2)cc1,.,.,1,18*
C[C@H]1CCCCO[C@@H](CN(C)S(=O)(=O)c2cccs2)[C@@H](C)CN([C@@H](C)CO)C(=O)c2cc(NC(=O)Nc3ccc4c(c3)OCO4)ccc2O1,.,.,-4,-1
COc1ccc(NC(=O)N(C)C[C@H]2Oc3ccc(NC(=O)NC4CCCCC4)cc3C(=O)N([C@@H](C)CO)C[C@@H]2C)cc1,.,.,0,-8
COc1ccc(NC(=O)Nc2ccc3c(c2)C(=O)N([C@H](C)CO)C[C@H](C)[C@H](CN(C)Cc2ccc4c(c2)OCO4)O3)cc1,.,.,0,14
COc1ccc(CC(=O)NC(C)c2nnc(SCCOc3ccc(OC)cc3)n2C)cc1 (stereo unspecified),0,0,5,29*
NC1=C(Cl)C(=O)c2ccccc2C1=O,.,.,97*,-3
CC(=O)Nc1ccc(S(=O)(=O)Nc2nc3ccccc3nc2Nc2ccc(C(=O)O)c(O)c2)cc1,.,48,73*,47*
C[C@@H]1CN([C@H](C)CO)C(=O)c2cccc(NC(=O)C3CC3)c2O[C@@H]1CN(C)C(=O)Nc1ccc2c(c1)OCO2,.,.,3,0
O=C1C(NS(=O)(=O)c2cccs2)=C(N2CCOCC2)C(=O)c2ccccc21,32,33,7,0
O=C(O)c1ccc(N=Nc2c(O)[nH]c3ccc(Br)cc23)cc1,-1,4,-1,0
Cc1nn2c(N3CCN(C)CC3)cc(C(C)(C)C)nc2c1-c1ccccc1,-7,2,-4,15*
CCOc1ccc(N(CC(=O)NCc2ccc3c(c2)OCO3)C(=O)c2csnn2)cc1,-4,-1,2,2
Nc1nc(SCC(=O)NC2CCCCC2)n[nH]1,-4,-2,95*,-1
C=CCNC(=O)[C@@H]1[C@H]2C(=O)O[C@H](c3ccccc3)[C@H](c3ccccc3)N2[C@H](c2ccccc2OCCO)[C@@]12C(=O)N(C(=O)OCCOC)c1ccc(C#CC3(O)CCCCCC3)cc12,.,.,1,-1
O=C(NCC(c1ccco1)N1CCOCC1)c1c(F)cccc1F (stereo unspecified),.,-2,-1,17*
O=C(O)C[C@H]1CC[C@@H]2[C@H](COC[C@@H](O)CN2S(=O)(=O)c2ccc(F)cc2)O1,.,.,5,11
SMILES,UBC9 SUMO inh,NSD2 inh,Casp6 inh,SIRT5 inh
C[C@@H]1CN([C@@H](C)CO)C(=O)c2cc(NS(=O)(=O)c3ccc(Cl)cc3)ccc2O[C@@H](C)CCCCO[C@H]1CN(C)S(=O)(=O)c1cn(C)cn1,.,.,1,-2
CN(C)C(=O)c1cccc(-c2ccc(C3[C@@H]4CN(S(=O)(=O)c5ccccc5)C[C@H]3N4)cc2)c1 (stereo partly specified),.,.,1,9
CC(C)CC#Cc1ccc2c(c1)O[C@H](CN(C)S(=O)(=O)c1cccc(F)c1)[C@H](C)CN([C@@H](C)CO)S2(=O)=O,.,.,-2,17*
CN(C)CC#Cc1ccc([C@@H]2[C@H]3CN(C(=O)c4cccc(F)c4)CC(=O)N3[C@H]2CO)cc1,.,.,-15,-10
C[C@H]1CN([C@@H](C)CO)C(=O)c2cc(NC(=O)Cn3cnnn3)ccc2O[C@H]1CN(C)CC1CC1,.,.,1,3
Clc1ccc(Cl)c(OCCN2CCCC2)c1,-5,5,-6,16*
O=C(CNC(=O)c1cccc(F)c1)OCC(=O)N1CCN(C(=O)c2ccco2)CC1,9,-3,1,29*
O=C(O)c1[nH]c2ccccc2c1C(c1ccccc1)c1c(C(=O)O)[nH]c2ccccc12,5,7,2,2
COc1ccc(NC(=O)/C=C/c2ccco2)cn1,30,2,12,1
COc1ccc(CCNC(=O)c2cc(C3CC3)on2)cc1OC,6,.,-2,-5
COc1cccc(C(=O)OCC(=O)Nc2sc3c(c2C(N)=O)CCC3)c1O,.,1,41*,9
Cc1csc(=O)n1CCC(=O)OCc1nnc(-c2ccc([N+](=O)[O-])cc2)o1,.,-3,52*,-6
COC(=O)N(C)C[C@H]1OCc2ccccc2-c2c(n(C)c3ccccc23)C(=O)N([C@@H](C)CO)C[C@@H]1C,.,.,3,18*
C[C@@H]1CN([C@@H](C)CO)C(=O)c2cccc(N(C)C)c2O[C@@H]1CN(C)Cc1ccccc1,.,.,-1,23*
C[C@H](O)C#Cc1ccc2c(c1)O[C@@H](CN(C)C(=O)CC1CC1)[C@H](C)CN([C@H](C)CO)S2(=O)=O,.,.,1,-1
Cc1cc(-c2n[nH]c(=S)n2N=Cc2cccc(Oc3ccccc3)c2)n[nH]1,.,19,.,.
O=C(c1cc(COc2ccc(F)cc2F)on1)N1CC[C@@H]2CCCC[C@H]2C1,4,-2,1,-3
COC(=O)/C=C/c1sc2nc(C)cc(C)c2c1N=CN(C)C,24,-4,.,32*
CSc1nc(N(C)C)nc(N(C)C#N)n1,8,5,0,1
COc1ccc(CNC(=O)CCNC(=O)c2ccc(C(C)(C)C)cc2)cc1OC,.,-2,-1,1
CC(C)CC#Cc1ccc2c(c1)O[C@@H](CN(C)Cc1ccccc1F)[C@@H](C)CN([C@@H](C)CO)S2(=O)=O,.,.,3,16*
COc1ccc(CN(C)C[C@H]2Oc3ccc(NS(=O)(=O)c4ccccc4)cc3CC(=O)N([C@@H](C)CO)C[C@@H]2C)cc1,.,.,.,17*
O=C(NC1CCC1)[C@H]1[C@H](CO)[C@H]2Cn3c(ccc(C4=CCCCC4)c3=O)[C@H]2N1C(=O)C1CCOCC1,.,.,0,-12
O=C(Nc1cc(F)ccc1F)N1CC(=O)N2[C@H](CO)[C@H](c3ccc(C#CC4CCCCC4)cc3)[C@@H]2C1,.,.,1,17*
COCC(=O)N(C)C[C@@H]1Oc2cc(-c3ccc(C#N)cc3)ccc2S(=O)(=O)N([C@H](C)CO)C[C@@H]1C,.,.,3,1
CCCCCC(=O)Nc1ccc2oc(-c3cncc(Br)c3)nc2c1,20,-4,.,.
COc1cccc2c(=O)n(CC(=O)N3CCCc4ccccc43)ccc12,-16,.,1,23*
